KB-3-1 cytotox – qHTS assay for MDR1-selective chemotherapeutics: Primary screen using the parental adenocarcinoma cell KB-3-1; 1.4% of 400,000 active; Potency, µM (top dose mostly 46.1 µM), actives largely listed as cytotoxic; KB-3-1 viability, CellTiter-Glo ATP luminescence, 72 h; also: nearly all actives have a fitted effect of over 60% in size
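KB-3-1 cells, DMEM (no phenol red) + 10% FBS; compound by pin transfer, 72 h, 37 °C. Readout: CellTiter-Glo luminescence after 10 min. Data normalized, curve-fitted.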
SW480 rerep – A quantitative high throughput screen for small molecules that induce DNA re-replication in SW480 colon adenocarcinoma cells. 1.8% of 340,000 active. AID 624297, 2012. Potency, µM (doses to about 46.1 µM), usual class: activators. SW480 DNA re-replication, Hoechst DNA content imaging, 48 h; also: nearly all actives have a fitted effect of over 55% in size
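SW480 cells exposed to compounds for 48 hr at 37 C, 5% CO2, then Hoechst-stained 40 min. Nuclear DNA content imaged by fluorescence scanning (405 nm excitation, 500-530 nm emission); re-replication scored as increased high-intensity nuclei.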
D3 ag – qHTS of D3 Dopamine Receptor Agonist: qHTS; D(3) dopamine receptor (Homo sapiens), P35462; D3R DiscoveRx beta-arrestin cells, luminescence, 90 min; max activation, %; 0.58% of 410,000 active; in the data active = max activation above about 30%
Target sequence (P35462 whole entry, looked up): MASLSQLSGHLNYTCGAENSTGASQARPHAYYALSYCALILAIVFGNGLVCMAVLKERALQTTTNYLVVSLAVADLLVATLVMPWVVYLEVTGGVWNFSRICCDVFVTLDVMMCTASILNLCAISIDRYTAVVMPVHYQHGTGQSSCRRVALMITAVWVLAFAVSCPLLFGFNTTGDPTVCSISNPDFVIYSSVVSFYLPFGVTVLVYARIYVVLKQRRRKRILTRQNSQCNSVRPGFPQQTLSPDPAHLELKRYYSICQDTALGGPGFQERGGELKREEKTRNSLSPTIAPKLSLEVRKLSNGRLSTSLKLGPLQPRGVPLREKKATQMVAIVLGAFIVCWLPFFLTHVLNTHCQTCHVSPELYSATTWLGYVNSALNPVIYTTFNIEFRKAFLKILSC
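Agonist-mode cell screen: cells plated at 1500/well and incubated overnight at 37 °C, then exposed to library compounds for 90 min at 37 °C. Detection reagent was added for 30–60 min at room temperature, and luminescence was read.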
DRD3 antagonist – qHTS of D3 Dopamine Receptor Antagonist: qHTS; D3R cells, DiscoveRx beta-arrestin luminescence, antagonist mode; stronger effect = lower value; AID 652054, 2013; 2.5% of 360,000 active; max response, negative = inhibition, %; in the data active = max response below about -50%; inconclusive = no clear call, values can overlap the other calls
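Cells plated overnight at 1500 cells/well, then exposed to library compounds with dopamine controls for 90 minutes at 37 degrees C. DiscoveRx reagent added for 30–60 minutes at room temperature; luminescence read, quantitative HTS format.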
KB-V1 MDR tox – qHTS assay for MDR1-selective chemotherapeutics: Primary screen using the drug-selected MDR subline cells KB-V1. KB-V1 MDR cells viability, CellTiter-Glo, 72 h. Potency, µM (doses to about 46.1 µM), hits mostly cytotoxic. 3.4% of 400,000 active. AID 1347076, 2019; also: nearly all actives have a fitted effect of over 60% in size
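Cells of the MDR subline KB-V1 are plated, dosed with compound at multiple concentrations, and incubated 72 h at 37 degrees C; CellTiter-Glo is then added and luminescence read after 10 min.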
MCF10A rerep – A quantitative high throughput screen for small molecules that induce DNA re-replication in MCF 10a normal breast cells; MCF 10A DNA re-replication, Hoechst nuclear intensity, 48 h; Potency, µM (doses to about 46.1 µM), actives largely listed as activators; 2.9% of 350,000 active; also: nearly all actives have a fitted effect of over 50% in size
Of the large screens only hits and unclear results are named; the others gave an inactive call. Only some compounds are listed: those with a hit (about 8.9% of all), similar ones and a draw of the others. Unless noted, calls follow the shape of the dose curve; as a rule, active = well fitted curve in the direction sought with a large enough effect; inconclusive = small, poorly fitted or top-dose-only effect, or another doubt; inactive = no such curve, though single readings can be large; an effect the other way counts as inactive or inconclusive.

CC(C)n1nc(C(=O)Nc2ccccc2N2CCOCC2)c2ccccc2c1=O	KB-V1 MDR tox 3.66µM, MCF10A rerep inconclusive
CN1CCN(c2ccccc2NC(=O)Cn2ncc3c([nH]c4ccccc43)c2=O)CC1	SW480 rerep inconclusive
COc1ccc(C(=O)Nc2ccc(N3CCN(c4ccccc4)CC3)c(C(=O)O)c2)cc1	none (no result: SW480 rerep, DRD3 antagonist, MCF10A rerep)
COC(=O)c1ccccc1NC(=O)CSc1nc2ccsc2c(=O)n1CCC(C)C	none (no result: KB-3-1 cytotox, SW480 rerep, DRD3 antagonist, KB-V1 MDR tox, MCF10A rerep)
COc1ccc(C2CC(c3ccccc3Br)=NN2c2ccc(S(N)(=O)=O)cc2)cc1 (stereo unspecified)	SW480 rerep 3.66µM, MCF10A rerep inconclusive
CC1(C(=O)Nc2cccc(Br)c2)Cc2ccccc2C(=O)O1 (stereo unspecified)	KB-V1 MDR tox inconclusive (no result: SW480 rerep, DRD3 antagonist, MCF10A rerep)
CCCOc1ccc(C(=O)Nc2cc3c(cc2N2CCCCC2)n(C)c(=O)n3C)cc1	none (no result: SW480 rerep, DRD3 antagonist, MCF10A rerep)
COc1ccc(NC(=O)CC(C)S(=O)(=O)c2cc3c(cc2C)NC(=O)CO3)cc1OC (stereo unspecified)	none (no result: SW480 rerep, DRD3 antagonist, MCF10A rerep)
O=C(CSc1nnc(COc2ccc(F)cc2)o1)N1c2ccccc2CCc2ccccc21	KB-V1 MDR tox 6.51µM, MCF10A rerep inconclusive
CCOC(=O)[C@@H](NC(=O)/C=C/[C@H]1O[C@@H](n2ccc(=O)[nH]c2=O)[C@H](O)[C@@H]1O)C(C)C	none (no result: SW480 rerep, MCF10A rerep)
Cc1nc2ccn(Cc3cccs3)c(=O)c2cc1C(=O)Nc1ccccc1	none (no result: KB-3-1 cytotox, SW480 rerep, DRD3 antagonist, KB-V1 MDR tox, MCF10A rerep)
CCc1cccc(C)c1NC(=O)CSc1n[nH]c(-c2ccccc2)n1	none (no result: SW480 rerep, DRD3 antagonist, MCF10A rerep)
COCCNC(=O)c1cn(C)c(=O)c2cc(OC)c(OC)cc12	none
CCN(CC)S(=O)(=O)c1nnc(NC(=O)c2ccc(Br)cc2)s1	KB-3-1 cytotox inconclusive (no result: SW480 rerep, DRD3 antagonist, MCF10A rerep)
COC(=O)c1ccc(NC(=O)COc2ccc(N(C)S(=O)(=O)c3ccc(C)cc3)cc2)cc1	MCF10A rerep 18.4µM (no result: KB-3-1 cytotox, KB-V1 MDR tox)
COc1ccccc1C(CC(=O)c1ccccc1)C(=O)c1ccccc1 (stereo unspecified)	KB-3-1 cytotox inconclusive, KB-V1 MDR tox inconclusive (no result: SW480 rerep, MCF10A rerep)
Cc1ccc2oc(-c3ccc(Cl)c(NC(=O)c4ccc(OC(C)C)cc4)c3)nc2c1	none (no result: SW480 rerep, DRD3 antagonist, MCF10A rerep)
CCn1c(SCC(=O)O)nc2ccccc21	none
Cc1cccc(-c2nn3c(=O)cc(CN4CCN(C(=O)/C=C/c5ccccc5)CC4)nc3s2)c1	none (no result: SW480 rerep, DRD3 antagonist, MCF10A rerep)
Cc1onc(-c2ccccc2)c1C(=O)N1CCN(Cc2ccccc2)CC1	KB-V1 MDR tox 23µM
O=C(Cc1c(F)cccc1Cl)OCC(=O)c1ccc[nH]1	none
COc1ccc(C(C(=O)NC2CCCCC2)N(C(=O)CCl)c2ccc(OC)cc2)cc1 (stereo unspecified)	KB-3-1 cytotox 5.8µM, SW480 rerep inconclusive, KB-V1 MDR tox 3.7µM, MCF10A rerep 18µM
CCOC(=O)c1c(C)[nH]c(CCC(=O)Nc2cc(C)ccc2OC)c1C	none (no result: KB-3-1 cytotox, SW480 rerep, DRD3 antagonist, KB-V1 MDR tox, MCF10A rerep)
CCC(=O)NC1=C(Cl)C(=O)C(NC(=O)CC)=C(Cl)C1=O	DRD3 antagonist -62, MCF10A rerep inconclusive
O=C1S/C(=C\c2ccc(O)c([N+](=O)[O-])c2)C(=O)N1c1ccccc1Cl	MCF10A rerep 1.64µM
CN(C)N1C(N)=C(C#N)C(c2cccc3ccccc23)C2=C1CC(c1ccccc1)CC2=O (stereo unspecified)	KB-3-1 cytotox 13µM, SW480 rerep inconclusive, DRD3 antagonist inconclusive, KB-V1 MDR tox 21µM, MCF10A rerep 15µM
C[C@@H]1[C@H](c2ccccc2)OCCS(=O)(=O)N1Cc1cccc(Cl)c1	KB-V1 MDR tox inconclusive (no result: SW480 rerep, D3 ag, DRD3 antagonist, MCF10A rerep)
CCOc1ccc(Br)cc1/C(C)=N\NC1=NCCN1	KB-3-1 cytotox 6.51µM, SW480 rerep inconclusive, KB-V1 MDR tox inconclusive, MCF10A rerep inconclusive
CNc1nc(Cl)nc(Nc2ccccc2)n1	KB-3-1 cytotox inconclusive, KB-V1 MDR tox 5.8µM, MCF10A rerep inconclusive
O=C(CCN1CCN(Cc2ccccc2)CC1)NNC(=O)Nc1cccc([N+](=O)[O-])c1	SW480 rerep inconclusive, DRD3 antagonist -50.5
CCN(CC(=O)Nc1ccc(NC(C)=O)cc1)CC(=O)Nc1ccc(Cl)c(Cl)c1	DRD3 antagonist -59.5
C[n+]1ccc(/C=C/c2c[nH]c3ccc(F)cc23)cc1	KB-3-1 cytotox 8.2µM, SW480 rerep inconclusive, MCF10A rerep inconclusive
O=C(NCc1nnc(SCc2ccc(F)cc2)n1-c1ccc(F)cc1)C12CC3CC(CC(C3)C1)C2	KB-3-1 cytotox 23.1µM, KB-V1 MDR tox inconclusive

Source: PubChem (National Center for Advancing Translational Sciences (NCATS))
